Shown is part of a subset that was picked to be rich in hits.
AMA1-RON2 inh: disrupts binding of P. falciparum AMA1 to RON2; AlphaScreen AMA1-biotinylated RON2 peptide binding; 360,000 compounds, 0.2% hits; Potency, µM (highest dose often 58.2 µM), for inactives: at the top dose activity change, negative = inhibition, hits mostly inhibitors; active = well fitted inhibition curve with a large enough effect; inconclusive = small, poorly fitted or top-dose-only effect; inactive = no such curve, though single readings can be large or run the other way;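 also: potency is read from the fitted curve at half-maximal effect; 0% = vehicle wells and -100% = peptide control; nearly all actives have a fitted effect of over 45% in size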
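AMA1 (3D7) with his tag at 25 nM final met compounds first, then biotinylated RON2 peptide at 25 nM; detection used donor plus acceptor beads, 10 µg/mL apiece, read by AlphaScreen after 30 min at room temperature.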
CHX counter: counter-screen hit for Shiga toxin inhibitors, cycloheximide; max response, %; 300,000 compounds, 12% hits; cell reporter, cycloheximide protein synthesis inhibition counterscreen; in the data active = max response mostly above about 13%, no sharp cut-off; inactive = mostly below about 14%; also: read at 38.3 µM for the half of the compounds with a filed dose; 0% is about no effect
MARV entry inh: Marburg virus entry inhibition; Potency, µM (top dose mostly 37.8 µM), inactives show at the top dose activity change, negative = inhibition, hits mostly inhibitors; Marburg virus pseudotyped entry inhibition, cell reporter; 300,000 compounds, 1.8% hits; calls by dose curve; tested in HEK293 cells; also: potency is read from the fitted curve at half-maximal effect; % is scaled to controls: 0 for no effect and ±100 for the full control effect
LASV entry inh: inhibitors of Lassa virus binding or cell entry; Lassa virus pseudotype entry inhibition, cell reporter; Potency, µM (highest dose often 37.9 µM), without a hit: at the highest dose activity change, negative = inhibition, usual class: inhibitors; 300,000 compounds, 1.2% hits; calls by dose curve; tested in HEK293 cells; also: potency is read from the fitted curve at half-maximal effect; % is scaled to controls: 0 for no effect and ±100 for the full control effect; nearly all actives have a fitted effect of over 50% in size
Shiga inhibitor: blocks Shiga toxin action in Vero cells | Vero cells, Shiga toxin protein synthesis inhibition reporter | inhibition, % at 38.7 µM | 290,000 compounds, 9.2% hits; in the data active = inhibition mostly above about 28%, no sharp cut-off; inactive = mostly below about 43%; also: 0% is about no effect
Numbers without * were called inactive; ? = inconclusive; nt = not tested or not shown; [ ] = another dose, or the depositor's remark.

SMILES | AMA1-RON2 inh | CHX counter | MARV entry inh | LASV entry inh | Shiga inhibitor
COc1cccc(CNC(=O)CNS(=O)(=O)c2ccc3nc(C)sc3c2)c1 | nt | nt | -4.3%[46.1 µM] | ? | nt
CCNC(=S)Nc1ccc(-c2nc3ccccc3[nH]2)cc1 | -11.2% | 40.3* | ? | ? | 102.9*
CCOc1ccc(CNC(=O)C2CCN(S(=O)(=O)c3cn(C)cn3)CC2)cc1 | nt | nt | nt | -0.2%[46.1 µM] | nt
Cn1cccc1CC(=O)N/N=C/C=C/c1ccccc1 | 48.8% | 24.7* | ? | 3.8% | 82.4*
N#Cc1ccccc1CSc1nc2ccsc2c(=O)n1Cc1ccccn1 | -10.0% | 17.6* | ? | ? | -3.4
CCOC(=O)N1CCN(Cc2nc3cc(NC(=O)c4ccco4)ccc3n2C)CC1 | 7.8% | 28.6 | nt | nt | 7.8
C=CCn1c(C)nnc1SCC(=O)Nc1oc(C)c2c(C)n[nH]c(=O)c12 | 0.2% | nt | 1.8% | 13.0%[46.1 µM] | nt
O=C1CC(c2nc3ccccc3n2CCCOc2ccccc2)CN1c1ccc(F)cc1 (centres undefined) | nt | nt | 1.5%[46.1 µM] | -27.2%[46.1 µM] | nt
CC(=O)c1ccc(Nc2cc(C)nc3nc(Cc4ccc(Cl)cc4)nn23)cc1 | nt | nt | -8.4%[46.1 µM] | 8.5%[46.1 µM] | nt
CC1=C(CC(=O)c2ccccc2)C(=O)c2ccccc2C1=O | ? | 36.1* | ? | -14.0% | 87.3*
CC(C)[C@H](NC(=O)c1ccccc1F)C(=O)Nc1nc2c(s1)CCCC2 | -22.2% | 42.5* | 17.9%[46.1 µM] | 5.3% | 17.8
COc1cccc(-c2ccc3c(c2)O[C@H](CN(C)C(=O)c2ccccc2F)[C@H](C)CN([C@H](C)CO)S3(=O)=O)c1 | 13.6% | nt | nt | nt | nt
O=C(OCc1cc(=O)n2cc(Br)ccc2n1)C1COc2ccccc2O1 (centres undefined) | 11.8% | -1.0 | 13.9% | 19.2% | -2.3
Cc1ccc(-c2nnc(-c3cccnc3)o2)cc1 | 10.5% | 36.2* | nt | nt | 81.2*
CN(CCNC(=O)C1CCC(=O)N(Cc2ccc(Cl)cc2)C1)CCc1ccccc1 (centres undefined) | -13.0% | 3.8 | ? | 20.1% | -9.4
COc1ccc(C(=O)N2CCCC(c3nc(-c4ccc(OC)c(OC)c4)no3)C2)c(OC)c1 (centres undefined) | -22.5% | -2.3 | ? | 0.1% | -9.5
O=C(Nc1cccc(Cl)c1)Nc1ccc2c(c1)OCO2 | 4.3% | 47.5* | ? | ? | 72.5*
CN(CCc1ccccc1)c1cc2c(c3c1ccn3C)C1CCC2C1 (centres undefined) | 15.8µM* | nt | ? | nt | nt
O=C(COC(=O)C1CCCCC1)Nc1cc([N+](=O)[O-])ccc1F | -5.9% | -2.7 | nt | nt | -13.4
Cc1ccc(C(=O)Nc2ccc(Cl)cc2C(=O)c2ccccc2)cc1 | -9.4% | nt | -22.8% | -17.3% | nt
COc1cc(C(=O)N/N=C/c2cn(Cc3ccccc3)c3ccccc23)ccc1O | -3.3% | 14.5 | 12.2% | ? | 23.5
COC(=O)c1cc(/C=C/c2ccccc2)[nH]n1 | -0.2% | 20.4* | nt | nt | 25.4*
Cc1ccc(S(=O)(=O)Nc2cccc3ncccc23)s1 | 0.4% | 26.4 | 10µM* | 8.91µM* | -5.2
O=C1NC(=Nc2ccccc2)S/C1=C\c1cccs1 | -1.9% | 44.6* | nt | nt | 89.4*
COc1ccc(N2CCN(C(=O)C3CCN(S(=O)(=O)c4cnc[nH]4)CC3)CC2)cc1 | nt | nt | 7.0%[46.1 µM] | ? | nt
SMILES | AMA1-RON2 inh | CHX counter | MARV entry inh | LASV entry inh | Shiga inhibitor
COc1ccccc1Nc1nc(Cl)c(C=O)s1 | 11.1% | 47.8* | -22.4%[46.1 µM] | -23.7% | 79.9
O=C(c1cccc(F)c1)N1CCN(C(=O)c2cc(-c3ccc(Cl)cc3Cl)on2)CC1 | 6.6% | -1.9 | 6.7% | 10.3% | -2.0
CC(C)(C)c1ccc(-c2noc(CCC(=O)NCC3CCCO3)n2)cc1 (centres undefined) | -0.5% | 43.2* | ? | ? | 55.1
Cc1nc2nc(SCc3ccccc3)nn2c(C)c1C | 8.2% | nt | nt | nt | nt
c1ccc2c(c1)CC/C2=N/Nc1nc2ccccc2[nH]1 | 8.0% | 46.6* | ? | ? | 118.8*
FC(F)(F)c1ccc(N/N=C/c2cccnc2)nc1 | -13.0% | 40.7* | 13.6%[46.1 µM] | 1.4% | 71.0*
CC(C)C(=O)N=c1sc2cccc(F)c2n1C | 13.2% | 10.4* | nt | nt | 16.9
O=C(NC(=S)NCC1CCCO1)c1ccc(Cl)cc1 (centres undefined) | 1.1%[2.32 µM] | 29.4* | ? | -2.3% | 41.0*
O=C(Cc1cccs1)N/N=C/C=C/c1ccccc1[N+](=O)[O-] | -5.4% | 21.9* | -25.1%[14.2 µM] | ? | 62.4*
CSCCC(=O)Nc1ccc(C(C)=O)cc1 | -1.0% | 26.6* | ? | 7.1% | 114.3
CC(C)n1c(SCC(=O)N2c3ccccc3Sc3ccccc32)nc2c1c(=O)n(C)c(=O)n2C | 3.6% | -2.1 | 9.2µM* | ? | -5.2
CC1CCN(C(=O)c2cc(-c3ccc4c(c3)OCO4)on2)CC1 | -3.3% | 27.5* | ? | ? | 41.4*
COc1cc(/C=C2/C(=N)N3C(SC)=NSC3=NC2=O)ccc1OC(=O)c1ccco1 | 17.2% | 29.1* | ? | ? | 84.0
Cc1nc(NCc2ccccc2)sc1C(=O)Nc1ccccc1 | -11.5% | 26.3* | 19.4%[46.1 µM] | -9.7% | 49.6*
Cc1cccc(C)c1-n1ncc(C(=O)NCCCN2CCC(C)CC2)c1C1CCN(C(=O)OC(C)(C)C)CC1 | nt | nt | nt | 7.6%[46.1 µM] | nt
Cc1cccn2cc(CNc3ccccc3)nc12 | -11.0% | 50.6* | ? | ? | 68.1*
CCOC(=O)c1c(C)c(/C=N/Nc2ccccc2)n(C)c1C | ? | 13.1* | 13.9%[46.1 µM] | -2.7% | 30.5
COc1cc(NC(=O)C2CCCN(S(=O)(=O)c3cn(C)cn3)C2)cc(OC)c1 (centres undefined) | nt | nt | nt | 2.0%[46.1 µM] | nt
O=C(OCc1nc2ccccc2[nH]1)C12CC3CC(CC(C3)C1)C2 | -2.3% | -2.5 | ? | -28.2% | -6.7
O=C(Cc1cccs1)Nc1ccc(Cl)c(S(=O)(=O)N2CCOCC2)c1 | 4.0% | nt | ? | ? | nt
Cc1ccc(C(=O)Nc2ccc3c(c2)OCO3)cc1S(=O)(=O)N1CCCC1 | -5.7% | 45.9* | -5.1% | -1.3% | 44.7*
CC(C)CC(=O)Nc1nnc(SCC(=O)NCc2ccc3c(c2)OCO3)s1 | 21.0% | 13.0 | ? | 12.8% | -8.8
O=C(N/N=C/c1cc([N+](=O)[O-])ccc1O)c1cccc2cc[nH]c12 | 44.9% | 33.1* | nt | nt | 31.0*
O=[N+]([O-])/C=C/c1c(Cl)cccc1Cl | 5.1% | nt | 10µM* | -4.7% | nt
Oc1ccc2c(c1)[C@@]13CCCCC1[C@@H](C2)N(CC1CCC1)CC3 (some centres undefined) | nt | -7.2 | nt | nt | -7.9
SMILES | AMA1-RON2 inh | CHX counter | MARV entry inh | LASV entry inh | Shiga inhibitor
CCCCOC(=O)c1ccc(NC(=O)/C=C/c2cccs2)cc1 | 5.2% | 40.7* | -23.8% | ? | 52.7*
CCN(CC)C1CCN(C(=O)CCn2nnnc2CN2CCOCC2)C1 (centres undefined) | 16.6% | -2.4 | 10.8% | 3.2% | 7.5
COc1ccccc1CN1CC(C(=O)NCCc2ccc(C)o2)CCC1=O (centres undefined) | 5.2% | 13.0 | nt | nt | -3.0
CCOC(=O)c1ccc(NC(=O)c2cccc(C)c2[N+](=O)[O-])cc1 | -1.6% | 20.3* | ? | ? | 51.6*
CC(C)(C)C(=O)Nc1scc(-c2ccc(-c3ccccc3)cc2)c1C(=O)O | -8.1% | 4.9 | nt | nt | -2.1
Nc1nc(SCc2ccc3c(c2)OCCO3)n[nH]1 | 8.5% | 21.2 | 14.1%[46.1 µM] | ? | 71.2*
O=C1C(Nc2ccccc2)=CC(c2ccc(O)cc2)N1c1ccccc1 (centres undefined) | 14.8% | 28.5* | nt | nt | 44.6*
CNC(=O)[C@@]1(C)C=C[C@@H](Cc2ccccc2)N1C(=O)OC | 4.8% | 21.8* | 21.1% | 18.9% | 50.1
Cc1cccc(NC(=O)c2ncn3c2C(=O)N(C)CC3)c1 | -3.4% | nt | nt | nt | nt

High-throughput results from PubChem.
